Jurkat NFkB inh: inhibitors of induced NF-kB luciferase reporter, primary screen, TCR NF-kB activation inhibitor project, cell-based, luminescence, uHTS; Jurkat, PMA/ionomycin-induced NF-kB luciferase reporter; inhibition, % at 4 µM; 0.53% of 330,000 active; in the data active = inhibition above about 50%
SMARCA2 activ: SMARCA2 (BRM) function activators, primary screen, cell-based, luminescence, high throughput. 1% of 370,000 active. AID 652017, 2013. activation, % at 9.1 µM. MG213 cells, MMTV-luciferase reporter, dexamethasone, overnight; in the data active = activation above about 7.8%;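 note: 0% = vehicle wells and 100% = reference activator wells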
esBAF inh: Bmi1 luciferase reporter increase in mESCs, primary screen, esBAF inhibitor project, mouse ES cells, Bmi1 luciferase knock-in, single point. 24 h; 100% = twice the neutral-well signal. reporter increase, % at 12.5 µM. 2% of 350,000 active. AID 602393, 2012; in the data active = activation above about 40%;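 note: 0% = median of the plate's neutral control wells and 100% = double that signal; a rise in the Bmi1 reporter signal indicates esBAF inhibition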
697 NFkB inh: inhibitors of PMA/ionomycin-induced NF-kB reporter, 697 cells, primary screen, B-cell NF-kB inhibitor project, cell-based, luminescence, uHTS; AID 435022, 2010; 697 B-cell NF-kB luciferase reporter, 16 h; inhibition, % at 4 µM; 0.33% of 330,000 active; in the data active = inhibition above about 35%
Gli-Sufu block: Gli-Sufu pathway antagonists, primary screen, luciferase luminescence, Sufu-KO-LIGHT cells, uHTS; 0.74% of 340,000 active; Sufu-KO-LIGHT fibroblasts, Gli luciferase reporter luminescence; AID 588413, 2011; inhibition, % at 5 µM;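 active = inhibition above about 55%, limit read from the data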;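 note: 0% = DMSO-treated cells and 100% = wells with medium but no cells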
Gli antag conf: Gli-SUFU pathway antagonists, confirmation, single concentration, luciferase luminescence, Sufu-KO-LIGHT cells; shares compounds with Gli-Sufu block; Gli luciferase reporter; inhibition, % at 5 µM; 40% of 2,500 active; AID 602428, 2012;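 active = mean inhibition at 5 µM reaching about 45%, limit read from the data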;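 note: plate controls were DMSO-treated cells for no effect and wells lacking cells for full effect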
Gli cytotox: cytotoxicity in Sufu-KO-LIGHT cells, confirmation, cytotoxicity control for Gli-SUFU antagonist project, cell-based, ATP luminescence, single concentration; 32% of 2,500 active; cytotoxicity, % at 5 µM; AID 651994, 2013; shares compounds with Gli-Sufu block;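 active = mean cytotoxicity at 5 µM above about 25%, limit read from the data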;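 note: cells exposed to compound overnight for roughly 16 to 18 hours; plate controls were DMSO wells with cells for no effect and medium without cells for full effect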
Wnt3a counter: Wnt3a reporter signal inhibition, confirmation, counter-screen for Gli-SUFU antagonist project, Wnt-LIGHT cells, luminescence, single concentration | shares compounds with Gli-Sufu block | Wnt3a-driven luciferase reporter | inhibition, % at 6.25 µM | 20% of 2,500 active;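 active = mean inhibition above about 25%, limit read from the data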
* = called active by the depositor; . = not tested or not shown. This is a sample that favours compounds with a hit; in the whole collection about 3.3% have one here.

SMILES | Jurkat NFkB inh | SMARCA2 activ | esBAF inh | 697 NFkB inh | Gli-Sufu block | Gli antag conf | Gli cytotox | Wnt3a counter
CN(C)S(=O)(=O)c1ccc2nnn(O)c2c1 | -0.6 | 7.4 | . | 12.9 | 58.8* | 15.2 | 2.3 | 18.8
COc1cccc(Cn2c(NCc3ccco3)nc3c2c(=O)n(C)c(=O)n3C)c1 | 17.2 | -6.4 | . | -14.8 | 80.9* | 79.7* | 40.6* | 39.4*
CC=Cc1ccc2n(c1=O)C[C@H]1[C@H](CO)[C@@H](C(=O)NCCc3cn(C)cn3)[C@@H]2N1C(=O)C1CC1 (mixture of isomers) | . | . | 0.3 | . | . | . | . | .
CCCNc1nc2c(c(=O)n(C)c(=O)n2C)n1CCc1ccccc1 | 17.6 | -1.9 | 4.8 | -40.3 | 31.7 | . | . | .
COc1ccc(C(=O)Cn2nnc(-c3ccccc3F)n2)cc1 | -23.1 | 1.2 | 5.6 | 5.8 | 2.1 | . | . | .
COc1cc2nc(=S)n3[nH]c(CCn4nc(C)cc4C)nc3c2cc1OC | -0.8 | 7.7 | -9.9 | 19.8 | 68.2* | 39.9 | 13.4 | 4.8
COc1ccc(Cl)cc1C(=O)Nc1ccccc1N1CCN(C(=O)C(C)C)CC1 | -12.4 | -5.1 | 7.3 | 2.8 | 50.5 | 24.1 | 34.0* | -54.5
C[C@H](CO)N1C[C@H](C)[C@@H](CN(C)Cc2ccc(C(=O)O)cc2)Oc2ccc(NS(=O)(=O)c3ccccc3)cc2CC1=O | . | . | -12.7 | . | . | . | . | .
C[C@H](NC(=O)c1nc[nH]c1C(=O)NC(c1ccccc1)c1ccccc1)C(=O)OCc1ccccc1 | 4.0 | -0.6 | 21.4 | 4.3 | 0.9 | . | . | .
CCCCN(CC)CCNC(=O)c1cc2c(=O)n(C)c3ccccc3c2s1 | -79.7 | 3.3 | -2.5 | -18.1 | 18.4 | . | . | .
CC(=O)c1cccc(NC(=O)/C=C/c2ccc([N+](=O)[O-])s2)c1 | . | 4.2 | . | . | 13.1 | . | . | .
CC(=O)Nc1ccc(OS(=O)(=O)c2c(C)cc(C)cc2C)cc1 | 0.9 | -2.0 | 1.8 | -6.3 | -2.4 | . | . | .
FC(F)Sc1ccc(-n2c(-c3ccc(Cl)cc3)c[n+]3c2CCC3)cc1 | -11.9 | -3.8 | . | -6.4 | 53.4 | 24.1 | 1.8 | -93.5
NC(=O)Nc1cccc2ccccc12 | -1.3 | -2.1 | . | -22.5 | 0.3 | . | . | .
O=C(Nc1cccc(Cl)c1)c1ccc(F)c(S(=O)(=O)NCc2ccc3c(c2)OCO3)c1 | 5.2 | -4.4 | . | 0.2 | 88.7* | 11.7 | -0.7 | -10.8
COc1cccc2sc(=NC(=O)CS(=O)(=O)c3ccc(F)cc3)n(C)c12 | -17.5 | -2.6 | . | -17.2 | 61.2* | 52.9* | 28.5* | 14.2
C=C(C)Cn1c(CN(C)Cc2ccccc2)nc2c1c(=O)n(C)c(=O)n2C | 20.9 | 1.7 | -4.4 | -24.1 | 57.8* | 25.4 | 37.5* | -8.5
O=C(Cc1c(F)cccc1Cl)OCC(=O)c1ccc[nH]1 | 5.1 | 0.5 | 27.6 | 13.6 | 56.3* | 13.3 | 7.0 | -10.0
CN1CCN(/C=N/c2sc3c(c2C#N)CCCCC3)CC1 | -98.9 | 7.2 | 80.5* | -117.6 | 79.7* | -31.4 | 7.0 | -196.0
CCOc1ccc(-n2c(-c3ccc(Cl)cc3)c[n+]3c2SCC3)cc1 | 23.7 | -5.2 | . | -14.4 | 77.9* | 74.4* | 30.1* | 3.7
CCOC(=O)C1=C(C)NC(C)=C(C(=O)OCC)C1C | -3.2 | -1.8 | -0.9 | 25.7 | 53.2 | 14.6 | 0.9 | 11.2
Cc1cc(-c2ccccc2)n[nH]1 | -16.7 | 4.0 | . | -0.2 | -2.6 | . | . | .
CCn1cc(C(=O)NCCCOC(C)C)c(=O)c2cc(S(=O)(=O)N3CCCC3)ccc21 | -5.5 | -1.8 | -5.0 | -28.2 | -23.4 | . | . | .
CN1CCN(C(=S)NC(=O)/C=C/c2ccccc2Cl)CC1 | 0.1 | 0.8 | . | 1.4 | -12.5 | . | . | .
CCn1c2ccccc2c2cc([N+](=O)[O-])ccc21 | 1.9 | -2.3 | . | 10.5 | -2.7 | . | . | .
SMILES | Jurkat NFkB inh | SMARCA2 activ | esBAF inh | 697 NFkB inh | Gli-Sufu block | Gli antag conf | Gli cytotox | Wnt3a counter
CCCCCCCC[n+]1c(C)n(-c2ccccc2)c2ccc(NC(C)=O)cc21 | 11.4 | -5.3 | . | -48.6 | 76.1* | 77.5* | 31.4* | 9.3
CCOC(=O)c1c(N)sc(C(O)(C(F)(F)F)C(F)(F)F)c1-c1ccc(F)cc1 | -19.8 | -0.1 | -10.3 | -12.3 | 53.4 | 6.2 | 4.8 | -56.3
CN(C)C(=O)c1cccc(-c2cccc(-c3nc(C(=O)N4CCCCC4)cc4c3[C@@H](CCO)N([S@](=O)C(C)(C)C)C4)c2)c1 | . | . | 0.9 | . | . | . | . | .
COC(=O)C(C)Sc1nc2c(cnn2-c2ccc(Cl)cc2)c(=O)[nH]1 (stereo not given) | -8.2 | -2.7 | -1.1 | -5.1 | 60.1* | 16.1 | 7.1 | 1.1
Nc1nnnn1/N=C/c1ccc(O)cc1 | -9.0 | -0.5 | -3.6 | -20.9 | 4.6 | . | . | .
CSC(=S)N/N=C(\C)c1ccccc1 | 8.8 | 3.3 | 7.8 | -11.3 | 72.2* | 34.1 | 18.4 | -5.0
Cc1cccc(C(=O)NCC(=O)NCCCSc2ccccc2)c1 | 9.2 | -0.8 | 2.2 | 10.0 | -5.7 | . | . | .
Cc1noc(C)c1S(=O)(=O)Nc1ccc2c(c1)CC(=O)N([C@@H](C)CO)C[C@@H](C)[C@@H](CN(C)Cc1ccc3c(c1)OCO3)O2 | . | . | -1.9 | . | . | . | . | .
O=C(c1cc(-c2ccco2)nc2ccccc12)N1CCN(c2ccc(F)cc2)CC1 | -0.2 | -1.6 | . | -3.2 | 63.8* | 20.9 | 33.7* | -42.5
CN(C)c1ncnc2c1ccn2C1OC(CO)C(O)C1O (stereo not given) | . | -3.1 | -8.5 | . | 61.8* | 68.0* | 47.5* | 40.3*
CC(c1ccc(F)cc1)n1cc(C(=O)NCCN(C)C)nn1 (stereo not given) | -30.7 | 1.6 | . | -34.9 | 56.7* | 29.3 | 21.1 | 6.4
CC(=O)c1ccc(NC(=O)CSC(C)C)cc1 | -30.9 | 0.2 | 33.9 | -24.2 | 98.7* | -1.4 | 27.8* | -33.6
CCCn1c(SCC(=O)Nc2nc(-c3ccc(OC)cc3)cs2)nc2c1c(=O)n(C)c(=O)n2C | 14.6 | -1.5 | . | -23.5 | 59.2* | 50.8* | 11.8 | 4.7
CO[C@@H]1CN(C)C(=O)c2ccc(NC(=O)Nc3ccccc3F)cc2OC[C@H](C)NC[C@H]1C | . | . | 8.4 | . | . | . | . | .
